Laboratory results as given in PubChem BioAssay (NCI).
About 79,000 compounds went through this panel and 15% of them were active in at least one assay; those are over-represented in the sample as a whole. Unmarked numbers belong to inactive results. Active and inactive are the calls of the source. Rule as the data show it: active = growth inhibition above about 70%; inactive = the rest.

Columns and labels:
[1] = NCI Yeast Anticancer Drug Screen. Data for the rad50 strain (AID 155);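 also: 0% = growth of vehicle-only cultures of the same strain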; details: S. cerevisiae rad50 strain growth inhibition; at 50.0 µM; stronger effect = higher value
Outline: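 Relative growth inhibition (compound vs vehicle) was measured in yeast with a defined repair-gene alteration.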

[2] = NCI Yeast Anticancer Drug Screen. Data for the mec2-1 strain (AID 157); details: S. cerevisiae mec2-1 strain, at 50.0 µM, stronger effect = higher value
Outline: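 mec2-1 yeast strain, carrying an alteration in DNA damage repair or cell cycle control, was exposed to compounds; growth inhibition was measured relative to vehicle-treated controls.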

[3] = NCI Yeast Anticancer Drug Screen. Data for the sgs1 mgt1 strain (AID 161);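 also: 0% = growth of cultures given vehicle only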; details: S. cerevisiae sgs1 mgt1 strain, at 50.0 µM, stronger effect = higher value
Outline: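 Percent growth inhibition was derived by comparing compound-exposed mutant yeast with vehicle-exposed cultures. The strain carries alterations in DNA damage repair.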

[4] = NCI Yeast Anticancer Drug Screen. Data for the cln2 rad14 strain (AID 165);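 also: 0% = growth equal to vehicle treated cultures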; details: S. cerevisiae cln2 rad14 strain, at 50.0 µM, stronger effect = higher value
Outline: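 Yeast carrying cln2 and rad14 alterations (cell cycle control and DNA damage repair) were exposed to compounds. Growth inhibition was measured against vehicle-treated controls.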

[5] = NCI Yeast Anticancer Drug Screen. Data for the bub3 strain (AID 167); details: S. cerevisiae bub3 mutant strain, at 50.0 µM, stronger effect = higher value
Outline: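 Screening used yeast with an engineered genetic alteration affecting cell cycle control. Compound-exposed cultures were compared with vehicle cultures, and reduced growth was taken as inhibition.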

[6] = NCI Yeast Anticancer Drug Screen. Data for the mlh1 rad18 strain (AID 175); details: S. cerevisiae mlh1 rad18 strain growth inhibition; at 50.0 µM; stronger effect = higher value
Outline: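 Growth inhibition of the yeast strain was measured after compound exposure and expressed relative to vehicle-treated controls. The strain carries defined defects in DNA damage repair.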

Fc1c(F)c(F)c(-c2nnc(-c3c(F)c(F)c(F)c(F)c3F)o2)c(F)c1F
growth inhibition [1]: -2.45% | growth inhibition [2]: 2.75% | growth inhibition [3]: -8.75% | growth inhibition [4]: -56.8% | growth inhibition [5]: 9.3% | growth inhibition [6]: 4.25%

COC(=O)/C=C\CC(=O)OC
growth inhibition [1]: 2.75% | growth inhibition [2]: -5% | growth inhibition [3]: -19.9% | growth inhibition [4]: -5.05% | growth inhibition [5]: -11% | growth inhibition [6]: -0.65%

CCc1nc2cc(F)ccc2[nH]c1=O
growth inhibition [1]: 17.3% | growth inhibition [2]: 24.2% | growth inhibition [3]: 28.9% | growth inhibition [4]: 21.4% | growth inhibition [5]: 40.9% | growth inhibition [6]: -7.55%

COCC(=O)c1ccccc1-c1ccccc1
growth inhibition [1]: 13.6% | growth inhibition [2]: -2.65% | growth inhibition [3]: 3.15% | growth inhibition [4]: -4.1% | growth inhibition [5]: -11.2% | growth inhibition [6]: 0.85%

O=C1C=C(NCCCCC2CCCCC2)c2ccccc2C1=O
growth inhibition [1]: 11.8% | growth inhibition [2]: -3.25% | growth inhibition [3]: 0.15% | growth inhibition [4]: 11.2% | growth inhibition [5]: -9.3% | growth inhibition [6]: -4.6%

CCOC(=O)c1ccncc1
growth inhibition [1]: 23.6% | growth inhibition [2]: -0.95% | growth inhibition [3]: 21.7% | growth inhibition [4]: -4.4% | growth inhibition [5]: -1.5% | growth inhibition [6]: 6.4%

C=C1CCC/C(=N\Nc2ccc([N+](=O)[O-])cc2[N+](=O)[O-])C12CCCC2
growth inhibition [1]: -2.45% | growth inhibition [2]: 3.45% | growth inhibition [3]: -4.65% | growth inhibition [4]: -11.6% | growth inhibition [5]: 1.15% | growth inhibition [6]: -1.35%

CC/C(C)=C1\OC(=O)C(C)C(O)C(Cc2cccnc2)NC(=O)C(NC(=O)c2ncccc2O)C(C)OC1=O (configuration not stated)
growth inhibition [1]: -4.45% | growth inhibition [2]: 3.7% | growth inhibition [3]: 0.45% | growth inhibition [4]: -10.4% | growth inhibition [5]: -3% | growth inhibition [6]: -14.9%

O=C(NCCc1c[nH]c2ccccc12)C1CCCCC1
growth inhibition [1]: -3.65% | growth inhibition [2]: -5.45% | growth inhibition [3]: 7.85% | growth inhibition [4]: -25.6% | growth inhibition [5]: 14.1% | growth inhibition [6]: -10.1%

Oc1ccc(-c2ccc(O)cc2O)c(O)c1
growth inhibition [1]: -1.45% | growth inhibition [2]: -20.9% | growth inhibition [3]: -1.85% | growth inhibition [4]: 7.45% | growth inhibition [5]: 0.35% | growth inhibition [6]: 14.2%

O=C(c1ccccc1)C1(Cl)CCCCC1
growth inhibition [1]: -9.95% | growth inhibition [2]: -12.6% | growth inhibition [3]: -10.8% | growth inhibition [4]: -8.45% | growth inhibition [5]: -5.15% | growth inhibition [6]: 15.6%

COc1cc(O)c(O)cc1C(C)(C)C
growth inhibition [1]: 35.9% | growth inhibition [2]: 24.6% | growth inhibition [3]: 45.4% | growth inhibition [4]: -11.7% | growth inhibition [5]: 36.5% | growth inhibition [6]: -1.25%

COC(=O)C(Cc1ccccc1)NC(=O)C(CCC(=O)OCc1ccccc1)NC(=O)OC(C)(C)C (configuration not stated)
growth inhibition [1]: 30.9% | growth inhibition [2]: 8.55% | growth inhibition [3]: 19.8% | growth inhibition [4]: 19.9% | growth inhibition [5]: 31.4% | growth inhibition [6]: 22%

CCN(CC)C(CC(=O)c1ccccc1)C(=O)c1ccccc1 (configuration not stated)
growth inhibition [1]: 23.9% | growth inhibition [2]: 16.5% | growth inhibition [3]: 13.2% | growth inhibition [4]: -10% | growth inhibition [5]: 13.3% | growth inhibition [6]: 49.6%

CC(O)C1CCCCC1O (configuration not stated)
growth inhibition [1]: 5.15% | growth inhibition [2]: -28.3% | growth inhibition [3]: -2.85% | growth inhibition [4]: -8.65% | growth inhibition [5]: -9.6% | growth inhibition [6]: -11.3%

O=C(Nc1cccc(Cl)c1)ON1C(=O)C2C(C1=O)C1(Cl)C(Cl)C(Cl)C2(Cl)C1(Cl)Cl (configuration not stated)
growth inhibition [1]: 0.4% | growth inhibition [2]: 19.4% | growth inhibition [3]: -15.8% | growth inhibition [4]: -1.35% | growth inhibition [5]: -24% | growth inhibition [6]: -16.1%

Nc1cc(=O)n(Cc2ccco2)c(=S)[nH]1
growth inhibition [1]: 19.8% | growth inhibition [2]: -16.6% | growth inhibition [3]: 9.35% | growth inhibition [4]: 2.75% | growth inhibition [5]: -7.95% | growth inhibition [6]: -8%

CCCCCC(=O)/C=C/CC(CCCCCCC#N)C(CC(OC)OC)[N+](=O)[O-] (configuration not stated)
growth inhibition [1]: -42.2% | growth inhibition [2]: -24.2% | growth inhibition [3]: 0.9% | growth inhibition [4]: 14.3% | growth inhibition [5]: -1.75% | growth inhibition [6]: -37.4%

O=C(O)CC(NC(=O)c1cnc2ccccc2n1)C(=O)O (configuration not stated)
growth inhibition [1]: -3.65% | growth inhibition [2]: -9.85% | growth inhibition [3]: 4.3% | growth inhibition [4]: -17.1% | growth inhibition [5]: 12.7% | growth inhibition [6]: -1%

O=[N+]([O-])c1cccc(-c2csc(NNC3=NC/C(=C/c4ccc5c(c4)OCO5)S3)n2)c1
growth inhibition [1]: 33.5% | growth inhibition [2]: -7.9% | growth inhibition [3]: 33% | growth inhibition [4]: -33.5% | growth inhibition [5]: 23.6% | growth inhibition [6]: 22.1%

C/C=C/C(=O)OCCCCCCCCCCCCCCCCCC
growth inhibition [1]: 13.7% | growth inhibition [2]: -23.8% | growth inhibition [3]: 11.7% | growth inhibition [4]: 8% | growth inhibition [5]: 15.5% | growth inhibition [6]: 21%

C=CCNC(=S)Nc1ccccc1OCC
growth inhibition [1]: 5.2% | growth inhibition [2]: -3.8% | growth inhibition [3]: -5.05% | growth inhibition [4]: -68.5% | growth inhibition [5]: -9.6% | growth inhibition [6]: 0.2%

S=c1[nH]ncn2nc3ccccc3c12
growth inhibition [1]: 0.15% | growth inhibition [2]: 2.5% | growth inhibition [3]: -2.25% | growth inhibition [4]: -45.5% | growth inhibition [5]: -3.85% | growth inhibition [6]: 1.7%

OC1CCCCC2CC2C1O (configuration not stated)
growth inhibition [1]: 9.25% | growth inhibition [2]: -2.8% | growth inhibition [3]: 6.8% | growth inhibition [4]: -44.7% | growth inhibition [5]: 3.55% | growth inhibition [6]: -5.65%

COC(=O)c1cc(C(=O)OC)cc([N+](=O)[O-])c1
growth inhibition [1]: -6.4% | growth inhibition [2]: -21.9% | growth inhibition [3]: 8.75% | growth inhibition [4]: 20.4% | growth inhibition [5]: -38.5% | growth inhibition [6]: 0.05%

COCCNC(=O)/C=C\C(=O)O
growth inhibition [1]: 3.35% | growth inhibition [2]: -3.55% | growth inhibition [3]: -2.95% | growth inhibition [4]: -49.4% | growth inhibition [5]: 12.2% | growth inhibition [6]: -3.8%

CCOc1ccc(/C=C2\CCc3ccccc3C2=O)cc1
growth inhibition [1]: 16.4% | growth inhibition [2]: 16.6% | growth inhibition [3]: 22.7% | growth inhibition [4]: 20.9% | growth inhibition [5]: 26.9% | growth inhibition [6]: 21.6%

CCc1cn(O)c(C)cc1=N
growth inhibition [1]: 25.3% | growth inhibition [2]: 11.1% | growth inhibition [3]: 6.15% | growth inhibition [4]: 5.8% | growth inhibition [5]: 12% | growth inhibition [6]: 21.1%

FC1(F)ON2CCc3ccccc3C2[C@H]1c1ccccc1 (some centres not stated)
growth inhibition [1]: 13.3% | growth inhibition [2]: 14.7% | growth inhibition [3]: 10.2% | growth inhibition [4]: 10% | growth inhibition [5]: 22.4% | growth inhibition [6]: -50%

O=C(c1ccncc1)n1nc(-c2ccccc2)c(N=Nc2ccccc2[N+](=O)[O-])c1-c1ccccc1
growth inhibition [1]: -1.75% | growth inhibition [2]: -16.8% | growth inhibition [3]: -9.3% | growth inhibition [4]: 1.65% | growth inhibition [5]: 30.3% | growth inhibition [6]: 1%

COc1ccc2c(c1)CCCN2
growth inhibition [1]: -3.4% | growth inhibition [2]: -23% | growth inhibition [3]: -4.05% | growth inhibition [4]: -20.1% | growth inhibition [5]: -13.3% | growth inhibition [6]: 3.65%

O=C(O)COc1ccccc1F
growth inhibition [1]: -27.9% | growth inhibition [2]: 12.1% | growth inhibition [3]: -14.4% | growth inhibition [4]: -25.9% | growth inhibition [5]: 3% | growth inhibition [6]: -3.85%

Cc1ccnc(NC(NC(=O)c2ccccc2)(C(F)(F)F)C(F)(F)F)c1
growth inhibition [1]: 4.75% | growth inhibition [2]: 3.5% | growth inhibition [3]: 12.8% | growth inhibition [4]: 23.2% | growth inhibition [5]: -8.05% | growth inhibition [6]: -39.5%

CC(=O)NC(CCCCNC(=O)OCc1ccccc1)C(=O)O (configuration not stated)
growth inhibition [1]: -22.9% | growth inhibition [2]: -12.9% | growth inhibition [3]: -22.6% | growth inhibition [4]: 11.9% | growth inhibition [5]: -12.8% | growth inhibition [6]: -32.8%

CC(NC(=O)CCl)c1ccccc1 (configuration not stated)
growth inhibition [1]: 23.7% | growth inhibition [2]: -12.2% | growth inhibition [3]: -12.9% | growth inhibition [4]: 14.4% | growth inhibition [5]: 4.25% | growth inhibition [6]: 36.4%

CC1(CCOCc2ccccc2)NC(=O)N(CCC#N)C1=O (configuration not stated)
growth inhibition [1]: 6.9% | growth inhibition [2]: -9.65% | growth inhibition [3]: -4.6% | growth inhibition [4]: -10.2% | growth inhibition [5]: 2.55% | growth inhibition [6]: 12.6%

O=C(O)C1CCCCN1/N=C/c1cccc([N+](=O)[O-])c1 (configuration not stated)
growth inhibition [1]: 36% | growth inhibition [2]: 11.9% | growth inhibition [3]: 22% | growth inhibition [4]: 1.3% | growth inhibition [5]: 26.9% | growth inhibition [6]: 11.9%

O=C(C[n+]1ccccc1Cc1ccccc1)c1ccccc1
growth inhibition [1]: -6.6% | growth inhibition [2]: -4.2% | growth inhibition [3]: -14% | growth inhibition [4]: -11.6% | growth inhibition [5]: -11.4% | growth inhibition [6]: -17.9%

CC(=O)C(C(=O)C(=O)Nc1cc(Cl)c(Cl)cc1Cl)c1csc(N)n1 (configuration not stated)
growth inhibition [1]: -14.7% | growth inhibition [2]: -9.2% | growth inhibition [3]: -1.85% | growth inhibition [4]: 7% | growth inhibition [5]: -2.5% | growth inhibition [6]: -10.6%

C/C(=N\Sc1cccc([N+](=O)[O-])c1)c1ccccc1O
growth inhibition [1]: 91.2% (active) | growth inhibition [2]: 96.5% (active) | growth inhibition [3]: 96.2% (active) | growth inhibition [4]: 90.8% (active) | growth inhibition [5]: 94% (active) | growth inhibition [6]: 96% (active)

Cc1ccc(N)cc1S(=O)(=O)O
growth inhibition [1]: 29.8% | growth inhibition [2]: -10.6% | growth inhibition [3]: -9.45% | growth inhibition [4]: -14.8% | growth inhibition [5]: 3% | growth inhibition [6]: 21.6%

CC(C)(C)CC(C)(C(=O)O)C(C)(C)C (configuration not stated)
growth inhibition [1]: 4% | growth inhibition [2]: 9.25% | growth inhibition [3]: -3.25% | growth inhibition [4]: -12.6% | growth inhibition [5]: 3.15% | growth inhibition [6]: 14.7%
